Experiment [1] has as its target Ribosomal protein S6 kinase alpha-6 (Homo sapiens) (UniProt Q9UK32). As to conditions: at 1 µM.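 Note: each value is a mean inhibition of RSK4 from a GSK PKIS panel screen.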
The target in experiment [2] is T1, Serine/threonine-protein kinase Sgk1 (Homo sapiens) (UniProt O00141).
T1 sequence (whole entry): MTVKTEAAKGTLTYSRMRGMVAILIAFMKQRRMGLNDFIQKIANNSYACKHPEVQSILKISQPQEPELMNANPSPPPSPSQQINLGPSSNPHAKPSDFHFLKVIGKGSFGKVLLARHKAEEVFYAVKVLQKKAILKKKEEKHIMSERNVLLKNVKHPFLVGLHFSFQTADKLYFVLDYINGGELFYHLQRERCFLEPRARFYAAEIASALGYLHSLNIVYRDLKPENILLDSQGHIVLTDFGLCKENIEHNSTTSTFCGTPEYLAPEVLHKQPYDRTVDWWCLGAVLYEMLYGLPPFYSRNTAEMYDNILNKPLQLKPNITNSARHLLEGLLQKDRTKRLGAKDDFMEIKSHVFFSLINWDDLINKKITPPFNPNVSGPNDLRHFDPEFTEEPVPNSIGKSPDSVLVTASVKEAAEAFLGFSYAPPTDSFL
As to conditions: at 0.1 µM.

Experiment [3] deals with T1, Serine/threonine-protein kinase Sgk1 (Homo sapiens). As to conditions: at 1 µM.
In experiment [4] the target is T2, Serine/threonine-protein kinase Sgk2 (Homo sapiens) (UniProt Q9HBY8).
T2 sequence (whole entry): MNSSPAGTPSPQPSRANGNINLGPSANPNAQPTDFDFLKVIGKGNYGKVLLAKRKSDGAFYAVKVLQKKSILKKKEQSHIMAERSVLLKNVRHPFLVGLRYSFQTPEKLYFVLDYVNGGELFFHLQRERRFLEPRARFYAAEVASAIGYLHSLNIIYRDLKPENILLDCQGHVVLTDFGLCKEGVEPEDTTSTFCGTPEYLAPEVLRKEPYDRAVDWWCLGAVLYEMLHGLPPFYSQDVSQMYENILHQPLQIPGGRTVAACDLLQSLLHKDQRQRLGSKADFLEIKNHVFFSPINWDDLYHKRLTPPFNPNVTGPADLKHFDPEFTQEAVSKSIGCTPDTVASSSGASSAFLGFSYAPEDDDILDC
As to conditions: at 0.1 µM.

Experiment [5] has as its target T2, Serine/threonine-protein kinase Sgk2 (Homo sapiens). To be noted: at 1 µM.
Experiment [6] deals with T3, Serine/threonine-protein kinase Sgk3 (Homo sapiens) (UniProt Q96BR1).
T3 sequence (whole entry): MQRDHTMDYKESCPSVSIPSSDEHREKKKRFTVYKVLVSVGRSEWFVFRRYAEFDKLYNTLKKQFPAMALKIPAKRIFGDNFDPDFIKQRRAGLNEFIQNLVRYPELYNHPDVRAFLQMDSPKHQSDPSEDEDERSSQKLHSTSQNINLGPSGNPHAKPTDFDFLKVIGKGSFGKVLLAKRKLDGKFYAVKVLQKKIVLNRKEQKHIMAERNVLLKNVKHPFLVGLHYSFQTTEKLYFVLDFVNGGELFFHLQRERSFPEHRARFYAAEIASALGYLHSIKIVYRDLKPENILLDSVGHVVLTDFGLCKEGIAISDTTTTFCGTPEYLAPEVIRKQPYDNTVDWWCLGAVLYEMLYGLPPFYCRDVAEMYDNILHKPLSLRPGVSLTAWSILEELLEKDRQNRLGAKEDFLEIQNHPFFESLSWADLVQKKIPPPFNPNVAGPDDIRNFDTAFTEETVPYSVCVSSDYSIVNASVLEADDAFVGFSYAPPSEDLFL
As to conditions: at 0.1 µM.

Experiment [7] has as its target T3, Serine/threonine-protein kinase Sgk3 (Homo sapiens). As to conditions: at 1 µM.
For experiment [8], the target named is 5'-AMP-activated protein kinase catalytic subunit alpha-1 (Homo sapiens) (UniProt Q13131). As to conditions: at 0.1 µM.
5'-AMP-activated protein kinase catalytic subunit alpha-1 (Homo sapiens), sequence (Q13131 whole entry, looked up): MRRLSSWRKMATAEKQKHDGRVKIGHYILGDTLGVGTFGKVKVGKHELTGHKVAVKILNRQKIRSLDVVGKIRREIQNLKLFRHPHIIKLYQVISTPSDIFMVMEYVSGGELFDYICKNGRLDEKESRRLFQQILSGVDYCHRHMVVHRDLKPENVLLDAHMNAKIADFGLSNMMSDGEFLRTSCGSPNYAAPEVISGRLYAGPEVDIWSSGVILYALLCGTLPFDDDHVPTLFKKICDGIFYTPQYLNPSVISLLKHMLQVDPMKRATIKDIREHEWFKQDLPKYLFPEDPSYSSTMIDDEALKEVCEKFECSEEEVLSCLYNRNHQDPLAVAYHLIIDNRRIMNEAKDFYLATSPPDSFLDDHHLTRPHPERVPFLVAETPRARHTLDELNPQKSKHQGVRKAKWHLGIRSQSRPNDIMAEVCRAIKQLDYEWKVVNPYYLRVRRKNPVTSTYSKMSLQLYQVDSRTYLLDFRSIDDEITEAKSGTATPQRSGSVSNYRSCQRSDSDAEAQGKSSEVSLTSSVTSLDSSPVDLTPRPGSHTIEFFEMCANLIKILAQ
The target is the same in experiment [9]. As to conditions: at 1 µM.
In experiment [10] the target is 5'-AMP-activated protein kinase catalytic subunit alpha-2 (Homo sapiens) (UniProt P54646). To be noted: at 0.1 µM.
5'-AMP-activated protein kinase catalytic subunit alpha-2 (Homo sapiens), sequence (P54646 whole entry, looked up): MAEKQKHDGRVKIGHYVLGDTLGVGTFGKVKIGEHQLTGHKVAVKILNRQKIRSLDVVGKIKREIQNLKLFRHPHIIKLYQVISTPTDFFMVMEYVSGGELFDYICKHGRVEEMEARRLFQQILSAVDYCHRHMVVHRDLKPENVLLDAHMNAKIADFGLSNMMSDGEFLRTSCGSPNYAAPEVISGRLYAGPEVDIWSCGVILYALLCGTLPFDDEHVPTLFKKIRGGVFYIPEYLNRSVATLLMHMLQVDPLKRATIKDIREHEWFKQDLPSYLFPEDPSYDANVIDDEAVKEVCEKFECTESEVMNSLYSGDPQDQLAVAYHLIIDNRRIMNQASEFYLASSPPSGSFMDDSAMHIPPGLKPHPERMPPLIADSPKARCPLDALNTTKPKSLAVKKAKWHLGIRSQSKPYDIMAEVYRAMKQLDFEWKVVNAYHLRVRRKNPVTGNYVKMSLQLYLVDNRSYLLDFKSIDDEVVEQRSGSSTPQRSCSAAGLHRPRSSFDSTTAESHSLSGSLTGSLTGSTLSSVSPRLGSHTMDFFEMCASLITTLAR
Experiment [11] shares this target. As to conditions: at 1 µM.
The target in experiment [12] is T4, NUAK family SNF1-like kinase 1 (Homo sapiens) (UniProt O60285).
T4 sequence (whole entry): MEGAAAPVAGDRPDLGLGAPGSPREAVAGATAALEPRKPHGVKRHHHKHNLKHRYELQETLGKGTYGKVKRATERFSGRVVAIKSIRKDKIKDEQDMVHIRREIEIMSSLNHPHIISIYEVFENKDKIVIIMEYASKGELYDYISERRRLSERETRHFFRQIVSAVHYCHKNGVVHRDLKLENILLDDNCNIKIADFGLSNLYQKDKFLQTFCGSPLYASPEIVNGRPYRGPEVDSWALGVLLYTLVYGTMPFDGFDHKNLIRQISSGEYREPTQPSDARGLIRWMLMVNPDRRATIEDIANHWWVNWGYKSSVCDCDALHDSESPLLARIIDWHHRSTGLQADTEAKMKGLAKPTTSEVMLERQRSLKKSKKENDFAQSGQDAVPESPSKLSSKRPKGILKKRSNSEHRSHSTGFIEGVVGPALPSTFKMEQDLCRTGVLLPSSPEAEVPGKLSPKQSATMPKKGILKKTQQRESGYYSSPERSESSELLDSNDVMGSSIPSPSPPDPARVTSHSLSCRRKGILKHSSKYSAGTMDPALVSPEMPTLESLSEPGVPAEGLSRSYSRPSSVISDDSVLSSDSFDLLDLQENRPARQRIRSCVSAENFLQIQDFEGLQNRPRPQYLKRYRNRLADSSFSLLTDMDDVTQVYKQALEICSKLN
As to conditions: at 0.1 µM.

Experiment [13] addresses T4, NUAK family SNF1-like kinase 1 (Homo sapiens). As to conditions: at 1 µM.
The target in experiment [14] is T5, Serine/threonine-protein kinase BRSK1 (Homo sapiens) (UniProt Q8TDC3).
T5 sequence (whole entry): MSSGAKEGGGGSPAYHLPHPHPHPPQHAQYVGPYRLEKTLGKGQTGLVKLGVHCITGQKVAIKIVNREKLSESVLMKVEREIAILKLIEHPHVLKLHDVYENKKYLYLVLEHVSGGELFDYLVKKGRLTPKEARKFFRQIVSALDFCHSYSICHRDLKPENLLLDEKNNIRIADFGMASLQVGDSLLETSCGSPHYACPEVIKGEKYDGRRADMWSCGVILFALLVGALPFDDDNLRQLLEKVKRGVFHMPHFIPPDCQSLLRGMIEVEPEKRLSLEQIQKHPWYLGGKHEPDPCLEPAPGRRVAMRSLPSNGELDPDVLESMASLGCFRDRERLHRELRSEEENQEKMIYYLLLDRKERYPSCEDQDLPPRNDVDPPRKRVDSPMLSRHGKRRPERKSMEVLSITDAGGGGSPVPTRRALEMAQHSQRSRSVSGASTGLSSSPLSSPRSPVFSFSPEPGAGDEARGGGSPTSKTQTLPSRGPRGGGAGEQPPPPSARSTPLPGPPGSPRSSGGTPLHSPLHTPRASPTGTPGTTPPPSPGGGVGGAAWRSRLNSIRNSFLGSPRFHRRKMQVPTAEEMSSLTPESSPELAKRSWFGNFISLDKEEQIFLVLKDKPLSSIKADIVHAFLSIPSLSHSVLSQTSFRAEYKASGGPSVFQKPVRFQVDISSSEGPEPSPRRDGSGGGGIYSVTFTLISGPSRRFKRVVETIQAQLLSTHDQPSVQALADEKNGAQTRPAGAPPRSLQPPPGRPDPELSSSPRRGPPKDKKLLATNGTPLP
To be noted: at 0.1 µM.

The target in experiment [15] is T5, Serine/threonine-protein kinase BRSK1 (Homo sapiens). To be noted: at 1 µM.
Experiment [16] concerns the target T6, Serine/threonine-protein kinase BRSK2 (Homo sapiens) (UniProt Q8IWQ3).
T6 sequence (whole entry): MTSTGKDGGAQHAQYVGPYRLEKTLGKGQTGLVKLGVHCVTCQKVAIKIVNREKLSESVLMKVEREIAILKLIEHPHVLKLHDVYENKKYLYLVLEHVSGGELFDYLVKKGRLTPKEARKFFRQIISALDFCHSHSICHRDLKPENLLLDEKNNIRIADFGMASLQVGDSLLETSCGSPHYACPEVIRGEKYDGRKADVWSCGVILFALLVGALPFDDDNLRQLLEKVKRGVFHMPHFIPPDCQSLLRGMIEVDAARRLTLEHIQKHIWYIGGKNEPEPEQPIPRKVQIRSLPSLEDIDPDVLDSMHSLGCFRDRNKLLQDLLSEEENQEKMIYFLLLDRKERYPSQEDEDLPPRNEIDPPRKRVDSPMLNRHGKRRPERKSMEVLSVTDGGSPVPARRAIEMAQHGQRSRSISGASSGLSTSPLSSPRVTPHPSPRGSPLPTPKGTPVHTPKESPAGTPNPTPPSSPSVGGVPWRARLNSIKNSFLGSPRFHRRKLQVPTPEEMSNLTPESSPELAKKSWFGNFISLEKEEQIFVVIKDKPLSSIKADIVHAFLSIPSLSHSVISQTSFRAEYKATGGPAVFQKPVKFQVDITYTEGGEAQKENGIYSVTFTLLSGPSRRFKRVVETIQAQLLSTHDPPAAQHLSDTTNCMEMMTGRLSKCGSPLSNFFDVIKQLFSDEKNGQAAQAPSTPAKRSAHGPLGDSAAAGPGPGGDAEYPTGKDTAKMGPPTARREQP
To be noted: at 0.1 µM.

The target of experiment [17] is T6, Serine/threonine-protein kinase BRSK2 (Homo sapiens). To be noted: at 1 µM.
The target of experiment [18] is Calcium/calmodulin-dependent protein kinase type 1D (Homo sapiens) (UniProt Q8IU85). As to conditions: at 0.1 µM.
Calcium/calmodulin-dependent protein kinase type 1D (Homo sapiens), sequence (Q8IU85 whole entry, looked up): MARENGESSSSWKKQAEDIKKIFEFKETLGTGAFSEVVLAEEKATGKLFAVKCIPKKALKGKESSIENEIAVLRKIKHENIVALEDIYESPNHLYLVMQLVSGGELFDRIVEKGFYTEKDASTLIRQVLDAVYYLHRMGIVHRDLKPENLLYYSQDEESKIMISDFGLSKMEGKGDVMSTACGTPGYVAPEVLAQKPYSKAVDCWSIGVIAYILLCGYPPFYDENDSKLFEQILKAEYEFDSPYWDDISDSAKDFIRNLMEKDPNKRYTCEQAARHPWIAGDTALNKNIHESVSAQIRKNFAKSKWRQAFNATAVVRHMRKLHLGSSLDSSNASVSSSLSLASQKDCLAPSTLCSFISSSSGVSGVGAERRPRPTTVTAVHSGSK
For experiment [19] the target is unchanged. As to conditions: at 1 µM.
In experiment [20] the target is Calcium/calmodulin-dependent protein kinase type II subunit alpha (Homo sapiens) (UniProt Q9UQM7). As to conditions: at 0.1 µM.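 Note: reported values are averages (mean inhibition of CAMK2A).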
Calcium/calmodulin-dependent protein kinase type II subunit alpha (Homo sapiens), sequence (Q9UQM7 whole entry): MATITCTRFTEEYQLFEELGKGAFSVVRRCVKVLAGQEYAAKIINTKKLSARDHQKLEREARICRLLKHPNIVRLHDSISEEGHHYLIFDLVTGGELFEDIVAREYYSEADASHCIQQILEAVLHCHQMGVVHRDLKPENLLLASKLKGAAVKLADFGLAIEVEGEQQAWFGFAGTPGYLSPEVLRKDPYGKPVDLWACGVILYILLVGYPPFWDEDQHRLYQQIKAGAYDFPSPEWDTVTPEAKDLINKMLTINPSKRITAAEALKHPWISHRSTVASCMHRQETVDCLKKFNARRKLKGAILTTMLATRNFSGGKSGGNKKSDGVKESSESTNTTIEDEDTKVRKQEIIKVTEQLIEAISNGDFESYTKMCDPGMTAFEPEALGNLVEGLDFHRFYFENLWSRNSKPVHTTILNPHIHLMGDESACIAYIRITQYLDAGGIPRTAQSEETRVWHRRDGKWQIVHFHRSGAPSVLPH

Ribosomal protein S6 kinase alpha-6 (Homo sapiens), sequence (Q9UK32 whole entry): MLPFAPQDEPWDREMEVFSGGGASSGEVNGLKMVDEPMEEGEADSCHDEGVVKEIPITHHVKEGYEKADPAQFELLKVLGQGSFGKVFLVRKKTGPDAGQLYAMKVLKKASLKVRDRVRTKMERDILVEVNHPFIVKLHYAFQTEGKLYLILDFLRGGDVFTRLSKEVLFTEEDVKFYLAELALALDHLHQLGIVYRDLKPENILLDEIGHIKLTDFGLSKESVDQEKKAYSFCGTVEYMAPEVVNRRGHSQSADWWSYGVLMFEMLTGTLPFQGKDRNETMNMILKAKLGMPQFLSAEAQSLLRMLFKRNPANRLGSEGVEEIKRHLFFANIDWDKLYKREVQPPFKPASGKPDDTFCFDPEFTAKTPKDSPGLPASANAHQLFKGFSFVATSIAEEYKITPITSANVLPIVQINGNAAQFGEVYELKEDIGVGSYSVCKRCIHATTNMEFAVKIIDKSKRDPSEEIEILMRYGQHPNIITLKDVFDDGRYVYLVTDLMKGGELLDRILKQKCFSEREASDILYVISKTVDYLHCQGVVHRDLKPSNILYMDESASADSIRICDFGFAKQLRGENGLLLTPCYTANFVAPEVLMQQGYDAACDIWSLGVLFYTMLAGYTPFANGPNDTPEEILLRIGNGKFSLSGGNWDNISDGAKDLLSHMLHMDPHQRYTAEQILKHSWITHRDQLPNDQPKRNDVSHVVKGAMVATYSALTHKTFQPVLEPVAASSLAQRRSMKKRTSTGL

For orientation: inhibition means the change of the read-out against control, counted positive when it falls. Regarding `Cc1cc(O)cc(C)c1/C=C/c1cncc(C(=O)N(C)C)c1`, the inhibition in [1] is 1.77%; in experiment [2], 1.71%; in experiment [3], 2.5%; in experiment [4], -0.51%; in experiment [5], 2.83%; in experiment [6], 4.43%. Besides, the inhibition in experiment [7] is 0%; in experiment [8] it was 2.63%; in [9] it was 1.76%; in experiment [10] it was 1.57%; in [11], 4.38%; in experiment [12] it was 1.62%. Moreover, the inhibition in [13] is 8.58%; in experiment [14], 2.98%; in experiment [15], 8.54%; in experiment [16] it was 3.48%; in experiment [17], 6.07%; in [18], -0.81%. The inhibition in experiment [19] is 2.29%; in [20], 3.26%.
As for `COc1cc2ncnc(Nc3ccc4c(cnn4Cc4ccccc4)c3)c2cc1OC`, the inhibition is 1.92% in [1]; 2.26% in experiment [2]; 1.9% in experiment [3]; 1.23% in experiment [4]; -1.13% in experiment [5]; 2.62% in experiment [6]. The inhibition is 1.35% in experiment [7]; 1.38% in experiment [8]; 3.13% in [9]; 5.92% in [10]; 3.91% in experiment [11]; -0.12% in [12]. Besides, the inhibition in experiment [13] was 2.05%; in experiment [14], 1.23%; in experiment [15], 1.11%; in experiment [16], 0.79%; in experiment [17], 4.84%; in [18] it was 0.22%. Also, the values for the inhibition in experiment [19] and in experiment [20] were 1.49% and 0.08%, respectively.
For `CCn1c(-c2nonc2N)nc2c(C#CC(C)(C)O)nc(OCCNC)cc21`, the inhibition in experiment [1] was 2.45%; in experiment [2], 1.88%; in experiment [3] it was 2.66%; in experiment [4] it was 2.29%; in experiment [5], 4.48%; in [6] it was 2.71%. For the same molecule, the inhibition in experiment [7] is 13.9%; in experiment [8], 2.74%; in [9], 8.37%; in experiment [10] it was 4.37%; in experiment [11], 3.94%; in experiment [12], 1.05%. Also, the inhibition in experiment [13] was found to be 3.39%; in [14], 1.73%; in experiment [15], 0.16%; in experiment [16], 1.24%; in experiment [17], 4.81%; in experiment [18], 1.21%. Also, the results for the inhibition in experiment [19] and in experiment [20] were 2.06% and 3.99%, respectively.
